Inconclusive results are not listed. The source made the active and inactive calls. Rule for the calls: active = hit-call score of the fitted dose curve at least 0.9, where 1 is the maximum; inconclusive = response in the unintended direction; inactive = score below 0.9.
Molecular target: human Dual Specificity Styrosine-Phosphorylation-Regulated Kinase 1A (DYRK1a), DYRK1A (gene 1859) (UniProt Q13627)
Test: NVS_ENZ_hDYRK1a: NovaScreen (NVS) Enzymatic Assay for human Dual Specificity Styrosine-Phosphorylation-Regulated Kinase 1A (DYRK1a)
Procedure: NVS_ENZ_hDYRK1a is a biochemical, single-readout assay that uses extracted gene-proteins in a cell-free assay. Measurements were taken 1 hour after chemical dosing in a 96-well plate.NVS_ENZ_hDYRK1a is one of one assay component(s) measured or calculated from the NVS_ENZ_hDYRK1a assay. It is designed to make measurements of enzyme activity, a form of enzyme reporter, as detected with fluorescence intensity signals by Fluorescence and electrophoretic mobility shift technology.Data from the assay component NVS_ENZ_hDYRK1a was analyzed into 1 assay endpoint. This assay endpoint, NVS_ENZ_hDYRK1a, was analyzed in the positive analysis fitting direction relative to DMSO as the negative control and baseline of activity. Using a type of enzyme reporter, loss-of-signal activity can be used to understand changes in the enzymatic activity as they relate to the gene DYRK1A. Furthermore, this assay endpoint can be referred to as a primary readout, because this assay has produced multiple assay endpoints where this one serves a enzymatic activity function. To generalize the intended target to other relatable targets, this assay endpoint is annotated to the kinase intended target family, where the subfamily is dual-specific kinase.
Binding assays used specific radioligands (tritiated, iodinated) with non-radioactive competitive displacement ligands in agonist or antagonist protocols (as indicated) and various reference compounds and inhibitors to titrate specific binding to receptors and transporters. Most enzyme assays (CYPs, kinases, phosphatases, proteases, HDACs) used recombinant protein and specific substrates (fluorescence mostly, some colorimetric and radioactive) and inhibitors, followed by a biochemical separation of substrate and product. All assays for the biochemical HTS were initially run in duplicate at a single concentration (10 uM for CYP450 assays and 25 uM for all others). […] Each assay was run with positive and negative controls, and concurrent controls on every plate. The follow-up (secondary) screen tested active chemical-pairs in concentration series, as well as a few additional assays not tested in the primary screen, some selected negative inactives, and several cases re-run in the concentration series for confirmatory purposes.

Compound	AC50	outcome
S=C(S)NCCNC(=S)S.[Mn+2].[S-]C([S-])=NCCN=C([S-])[S-].[Zn+2]	1.39 µM (active)	–
O=C(O)C1(C(=O)Nc2ccc(Cl)cc2Cl)CC1	5.11 µM (active)	–
S=C([S-])NCCNC(=S)[S-].[Mn+2]	6.02 µM (active)	–
N#CSCSc1nc2ccccc2s1	–	inactive
CC(C)(C)[C@@H](O)[C@@H](Cc1ccc(Cl)cc1)n1cncn1	–	inactive
